Source: PubChem BioAssay (Tox21)
Records with an inconclusive call do not appear. Entries that show only a call come without a potency. Calls of active or inactive are those of the source. Calls come from the whole dose curve.

Assay: qHTS assay for small molecule agonists of the p53 signaling pathway - cell viability (AID 651633);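 note: p53RE-bla HCT reporter cells with a stable beta-lactamase p53 reporter; nearly all actives have a fitted effect of over 30% in size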
Settings: p53RE-bla HCT-116 viability, ATP luminescence, 16 h; series mostly up to 83.3 µM
Excerpt: National Center for Advancing Translational Sciences [NCATS]
NIH Chemical Genomics Center [NCGC]
U.S. Environmental Protection Agency [EPA]
National Institutes of Environmental Health Sciences [NIEHS]
National Toxicology Program [NTP]
U.S. Food and Drug Administration [FDA]
p53, a tumor suppressor protein, is activated following cellular insult, including DNA damage and other cellular stresses. The activation of p53 regulates cell fate by inducing DNA repair, cell cycle arrest, apoptosis, or cellular senescence. The activation of p53, therefore, is a good indicator of DNA damage and other cellular stresses. […] The activation of the reporter gene under culture conditions can be detected by fluorescence intensity. This cell line was used to screen the Tox21 compound library in a 1536-well plate format and to identify agonists that activate the p53 signaling pathway.
Tox21 Assay Protocol Summary:
The p53RE-bla cells were dispensed at 4,000 cells/5 ul/well in 1536-well black wall/clear bottom plates using a Multidrop dispenser. After the assay plates were incubated at a 37 C/5% CO2 incubator for 5 hours, 23 nL of compounds dissolved in DMSO, positive controls or DMSO only was transferred to the assay plate by a pin tool. The plates were incubated at 37 C for 16 hours. After 1 uL of LiveBLAzerTM B/G FRET substrate was added using a Flying Reagent Dispenser, the plates were incubated at room temperature for 2 hours, and fluorescence intensity was measured by an Envision plate reader.
For cell viability readout that measures cytotoxicity, 4 ul/well of CellTiter-Glo reagent was added into the assay plates using a Flying Reagent Dispenser. After 30 min incubation at room temperature, the luminescence intensity in the plates was measured using a ViewLux plate reader.

Row | SMILES | Potency
1 | CC(C)c1cccc(C(C)C)c1O | inactive
2 | Cc1ccc(N=C=O)cc1N=C=O | inactive
3 | Cc1cccc(N)c1C | inactive
4 | O=C(O)CCCc1ccc(N(CCCl)CCCl)cc1 | inactive
5 | CNCC(O)c1ccc(O)cc1 (stereo not given) | inactive
6 | CCCCC(CC)C(=O)Cl (stereo not given) | inactive
7 | C=CC#N | inactive
8 | O=C(O)C1C(C(=O)O)C2(Cl)C(Cl)=C(Cl)C1(Cl)C2(Cl)Cl (stereo not given) | inactive
9 | CN(C)C(=O)C(c1ccccc1)c1ccccc1 | inactive
10 | Cc1cc(Cl)ccc1OC(C)C(=O)O (stereo not given) | inactive
11 | O=C/C=C/c1ccccc1 | inactive
12 | CSc1nnc(C(C)(C)C)c(=O)n1N | inactive
13 | N#Cc1cccc(C#N)c1 | inactive
14 | COC(C)(C)CCCC(C)C/C=C/C(C)=C/C(=O)OC(C)C (stereo not given) | inactive
15 | ClCCOCCCl | inactive
16 | COC(=O)Nc1cccc(OC(=O)Nc2cccc(C)c2)c1 | inactive
17 | Cl[C@H]1OCCO[C@@H]1Cl | inactive
18 | Cc1cccc(N)c1 | inactive
19 | CNC(=O)O/N=C/C(C)(C)S(C)(=O)=O | inactive
20 | COc1nc(NC(C)C)nc(NC(C)C)n1 | inactive

Row | SMILES | Potency
21 | Nc1nc(N)nc(NC2CC2)n1 | inactive
22 | N#Cc1ccccn1 | inactive
23 | NNc1ccccc1 | inactive
24 | Sc1ccccc1 | inactive
25 | CCNc1nc(Cl)nc(NC(C)C)n1 | inactive
26 | Nc1ccc(N)cc1 | inactive
27 | O=C(O)C(Br)Br | inactive
28 | C[C@]12CC[C@H](O)CC1=CC[C@@H]1[C@@H]2CC[C@]2(C)C(=O)CC[C@@H]12 | inactive
29 | C=CCN=C=S | inactive
30 | Nc1cccc(Cl)c1 | inactive
31 | Nc1cc(Cl)cc(Cl)c1 | inactive
32 | Cc1cccc(C)c1NC(=O)CN1CCCC1=O | inactive
33 | c1ccc2c(c1)CCCC2 | inactive
34 | C=CC(=O)OCC(CC)CCCC (stereo not given) | inactive
35 | CNC(=O)O/N=C/C(C)(C)SC | inactive
36 | CCOc1ccc(N)cc1 | inactive
37 | C=C(C)C(=O)OCC(CC)CCCC (stereo not given) | inactive
38 | Cc1ccc(N)cc1 | inactive
39 | Nc1ncc([N+](=O)[O-])s1 | inactive
40 | CN(C)C(=O)Nc1cccc(C(F)(F)F)c1 | inactive
